Test results from the OligoGym collection.

Molecular target: DTX1
Experiment: pooled miR-30 sensor sort-seq; sequence = guide strand
Conditions: shRNA
Further: reference of the scale not given here.

Row | Sequence | sensor-assay potency score (higher = more potent)
1 | TTGCGGTGAACTTCTTCCCGGG | -0.0133
2 | TGTCTAGGTAGCTAGCGTCCGG | -0.967
3 | TTCACCTTCTGCATGTATCTTC | 0.43
4 | TTTAAGGTGCTTCTTCTTGGTC | -0.486
5 | TATTTCTCCACCCACAGTGGGA | -0.561
6 | TCTTCGAACCACATCCTCGGGA | -0.159
7 | TTTGTAGAACTGCTCAGTCATC | -1.13
8 | TTCATCTGCGACATGCTGTTGA | 0.174
9 | TGAGGTTGGATCCAAACTCGGT | -0.565
10 | TATCTTCGAACCACATCCTCGG | 0.116
11 | TAGAACTGCTCAGTCATCTGGG | 0.451
12 | TTGACCAGCAGGCACTGCTGGC | -1.17
13 | TTGAAGTAGATGAGGTAGCAGA | -0.853
14 | TTCTTTTGTAGAACTGCTCAGT | -0.299
15 | TGTCTCTTCTCTTCCAGCCTGG | 0.154
16 | TTTTGAAAAGAGCAATCGCTGG | -0.945
17 | TTGGTCTTGCGGCACACCCCGG | -0.985
18 | TGTATCTTCGAACCACATCCTC | -0.0113
19 | TGCTTCTTCTTGGTCTTGCGGC | -0.99
20 | TCTAGGTAGCTAGCGTCCGGGT | -1.53
21 | TTTGAAAAGAGCAATCGCTGGC | 0.224
